Screening data: PubChem, National Center for Advancing Translational Sciences (NCATS)
The list is not random: actives were taken first. Their share in the collection is about 22%.
Shiga inhibitor: blocks Shiga toxin action in Vero cells; Vero cells, Shiga toxin protein synthesis inhibition reporter; inhibition, % at 38.7 µM; hit rate 9.2% among 290,000; in the data active = inhibition mostly above about 28%, no sharp cut-off; inactive = mostly below about 43%; also: 0% is about no effect
Pf growth 96h: inhibits malaria parasite growth, 96 h; Potency, µM (series often up to 28.7 µM), for the others: at the top dose activity change, negative = inhibition, actives largely listed as inhibitors; P. falciparum luciferase reporter growth, 96 h; hit rate 6.9% among 320,000; also: potency is read from the fitted curve at half-maximal effect; % is scaled to controls: 0 for no effect and ±100 for the full control effect
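Delayed-death screen, second-generation endpoint: infected erythrocytes, 2% hematocrit, 0.05% parasitemia final; 96 hours at 37 C, 5% CO2; luciferase detection reagent; luminescence decrease equals reduced growth.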
LmPK inhibitor: LmPK (Leishmania mexicana) enzyme inhibition. purified LmPK, Kinase-Glo ATP luminescence, 1 h. Potency, µM (highest dose often 57.5 µM), for the others: at the top dose activity change, negative = inhibition, hits mostly inhibitors. hit rate 0.37% among 290,000. AID 1721; also: potency is read from the fitted curve at half-maximal effect; % is scaled to controls: 0 for no effect and ±100 for the full control effect
Target sequence (Q27686 whole entry, looked up): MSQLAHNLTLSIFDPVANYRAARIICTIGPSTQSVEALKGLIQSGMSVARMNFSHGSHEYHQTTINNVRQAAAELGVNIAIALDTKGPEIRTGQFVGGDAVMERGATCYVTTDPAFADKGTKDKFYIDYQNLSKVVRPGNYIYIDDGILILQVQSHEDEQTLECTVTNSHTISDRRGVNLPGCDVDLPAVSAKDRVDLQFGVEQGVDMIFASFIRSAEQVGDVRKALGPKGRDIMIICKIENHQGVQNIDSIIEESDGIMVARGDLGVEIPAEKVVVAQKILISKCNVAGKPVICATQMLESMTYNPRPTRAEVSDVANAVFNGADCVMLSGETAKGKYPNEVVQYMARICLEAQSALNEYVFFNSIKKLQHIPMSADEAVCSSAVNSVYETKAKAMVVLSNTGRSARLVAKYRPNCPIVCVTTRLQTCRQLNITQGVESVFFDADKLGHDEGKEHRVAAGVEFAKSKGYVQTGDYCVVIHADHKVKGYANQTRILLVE
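ATP generated from ADP (0.1 mM) and PEP (0.5 mM) by 0.1 nM LmPK over 1 h at room temperature (pH 7.2 imidazole buffer) was detected by coupled luciferase luminescence. Values were normalized to uninhibited and no-enzyme wells.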
Pf growth 48h: inhibits P. falciparum growth in the first generation, 48 h. P. falciparum luciferase growth in erythrocytes, 48 h. Potency, µM (series often up to 28.7 µM), for the others: at the top dose activity change, negative = inhibition, hits mostly inhibitors. hit rate 5.9% among 310,000. AID 504832; also: potency is read from the fitted curve at half-maximal effect; % is scaled to controls: 0 for no effect and ±100 for the full control effect
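Luminescence readout; reporter = integrated firefly luciferase in P. falciparum. RBC culture at 2% hematocrit, 0.1% parasitemia final, 37 C/5% CO2; decreased signal taken as growth inhibition.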
Cycloheximide cs: counter-screen for Shiga toxin inhibitors: cycloheximide protein synthesis inhibition; hit rate 12% among 300,000; max response, %; cell reporter, cycloheximide protein synthesis inhibition counterscreen; in the data active = max response mostly above about 13%, no sharp cut-off; inactive = mostly below about 14%; also: read at 38.3 µM for the half of the compounds with a filed dose; 0% is about no effect
An asterisk follows results filed as active; u = inconclusive; x = not tested or not shown; [ ] = remark or other dose. Unless noted, calls follow the shape of the dose curve; as a rule, active = well fitted inhibition curve with a large enough effect; inconclusive = small, poorly fitted or top-dose-only effect, or another doubt; inactive = no such curve, though single readings can be large or run the other way.

SMILES | Shiga inhibitor | Pf growth 96h | LmPK inhibitor | Pf growth 48h | Cycloheximide cs
COc1cc(CN2CCNC(=O)C2CC(=O)NC2CCC2)cc(OC)c1 (configuration not stated) | -3 | u | -7% | 9% | -2
CCOC(=O)C1(CC)NC(c2ccc(OC)cc2OC)C2C(=O)N(C)C(=O)C21 (configuration not stated) | -9 | u | 8% | 18% | -3
O=C(CCS(=O)(=O)c1ccc(Br)cc1)Nc1ccc(Br)cc1F | -8 | -4% | 4% | 6% | -3
CC1(C)CC2(CCO1)OC(=O)CC2C(=O)Nc1cccc2ccccc12 (configuration not stated) | 1 | 201% | 4% | x | 11
COCCn1ccc2c(OCC(=O)Nc3cccc(NC(C)=O)c3)cccc2c1=O | x | u | x | -29% | x
COC(=O)C1=C(c2cccc(OCc3ccccc3)c2)C[C@@H]2CC[C@H]1N2C(=O)NCc1ccc([N+](=O)[O-])cc1 | x | u | x | 12µM* | x
O=c1cc[nH]c2ccc([N+](=O)[O-])cc12 | 23 | -10% | 1% | 0% | 10
COCCCNC(=O)c1ccc2c(=O)n(Cc3ccc(Cl)cc3)c(=S)[nH]c2c1 | -8 | 35% | 1% | -30% | 1
CCc1nc(SCc2ccc(OC)c(Br)c2)n[nH]1 | 69 | 22% | -2% | -4%[0.00184 µM] | 10
COc1ccc(CCN(C)Cc2ccc(F)cc2F)cc1OC | -9 | 28% | -7% | x | 9
CCCCCC[n+]1c(-c2ccc(Cl)cc2Cl)csc1Nc1ccccc1 | -3 | u | -1% | 1.2µM* | -6
O=C(O)c1cccc(Cn2c(Cl)c(/C=N/NC(=O)c3ccccc3Cl)sc2=O)c1 | -2 | -17% | -1% | 21% | 6
COc1ccc(OC(=O)c2ccncc2)cc1 | -15 | 35% | -6% | -8% | 6
Cc1nc2ccccc2n1C1CCN(Cc2nnnn2CCc2ccccc2)CC1 | -18 | x | -4% | 13µM* | -2
COc1cccc(/C=N/Nc2nn3cnnc3c3ccccc23)c1 | 22 | -19% | 25µM* | x | 5
COc1c(Cl)cnn(-c2ccc(C)cc2)c1=O | 66* | -8% | -5% | u | 25*
O=C(CSc1nnc2ccccn12)NNC(=O)c1cccc([N+](=O)[O-])c1 | x | 8% | x | 41% | x
Oc1ccc(Br)cc1CN1CCCCCCC1 | 4 | x | -6% | 1.7µM* | -1
CCOc1cnn(Cc2ccccc2)c(=O)c1SCc1ccccc1 | -5 | u | 4% | u | -3
O=C(NNS(=O)(=O)c1ccccc1)C1CC(c2cccnc2)=NO1 (configuration not stated) | -2 | 1% | -4% | u | -4
COc1ccc([N+](=O)[O-])cc1N(CC(=O)N1CCN(Cc2ccccc2)CC1)S(C)(=O)=O | -3 | 19% | 1% | 34% | 1
C=CCn1cccc(C(=O)Nc2ccc(OC)cc2)c1=O | 62* | u | -9% | 173% | 48*
CC(O)(CS(=O)(=O)c1cccc(C(F)(F)F)c1)C(=O)Nc1ccc(C(F)(F)F)cc1 (configuration not stated) | -2 | -3% | 1% | u | 0
COc1ccc(C(=O)/C=C/Nc2ccc([N+](=O)[O-])cc2C)c(OC)c1 | 4 | 50% | 7% | 32% | 2
O=C(CN1C(=O)NC2(CCCCCCC2)C1=O)NCc1ccccc1Cl | x | 0% | x | -16% | x
SMILES | Shiga inhibitor | Pf growth 96h | LmPK inhibitor | Pf growth 48h | Cycloheximide cs
CC(=O)N1N=C2/C(=C/c3ccccc3)CCCC2C1c1ccccc1 (configuration not stated) | 72* | u | 1% | 113% | 48*
O=C(CNC(=O)c1cccc(F)c1)N/N=C/c1cc(Br)ccc1OCc1ccccc1 | 9 | 11% | 2% | u | 5
C#CCOCCOCCOCCNc1nc(N2CCN(C(=O)CCCCCCCCCCNC(=O)[C@H](CO)n3cc(CCCSC)nn3)CC2)nc(N2CCN(C(=O)CCCCCCCCCCNC(=O)[C@H](CCCCN)n3cc(C[C@@H](C)CC)nn3)CC2)n1 | x | 1.9µM* | x | 1.3µM* | x
C/C(=N\NC(=O)c1ccc(Br)o1)c1cc2c(cc1NC(=O)CCC(=O)O)OCO2 | 34* | -13% | -8% | -4% | 19*
CC(C)/C=C1\CCc2c([nH]c3ccccc23)C1=O | 45* | u | 0% | u | 32*
O=S(=O)(c1ccccc1)n1nc(-c2ccccc2)nc1NCc1ccco1 | 74* | 26% | 1% | 69% | 30*
Cc1onc(-c2ccccc2)c1C(=O)N1CCCN2C(=O)c3ccccc3C21 (configuration not stated) | -7 | 10µM* | 2% | u | -1
CCN1CCn2c3c(c4cccc(C)c42)CCCC31 (configuration not stated) | -5 | 6% | -3% | u | -3
COc1ccc(C(=O)/C=C/c2ccccc2)c(OC)c1 | 54* | u | -9% | -63% | 32*
Cc1nc(Nc2cnc(/C=C/c3cc(C(=O)Nc4cccc(C(F)(F)F)c4)ccc3C)cn2)cc(N2CCNCC2)n1 | -15 | u | -9% | 0.74µM* | -7
CC(C)(C)n1ncc2c(=O)n(CC(=O)N3CCCc4ccccc43)cnc21 | 18 | 1.9µM* | 2% | -2% | -3
O=CNc1ccc(S(=O)(=O)NCc2ccccc2)cc1 | -14 | 17% | 7% | x | -1
O=C(C[n+]1cccc(CNC(=O)c2ccc(OC(F)F)cc2)c1)Nc1cccc(C(F)(F)F)c1 | 8 | u | 3% | 5.2µM* | -2
COc1ccccc1NC(=O)CSC1=NC(=O)C(NC(C)=O)C(=O)N1 (configuration not stated) | -26 | 0.83µM* | 0% | 4% | -5
COc1ccc(-c2csc(NC(=O)c3cccc(S(=O)(=O)N4CCN(C)CC4)c3)n2)cc1 | 10 | 12µM* | 5% | u | 7
COc1ccc(Nc2ccc(OC)cc2)cc1 | 87* | u | -12% | u | 46*
COc1ccccc1N1CCN(C2CCCN(C(=O)c3cscn3)C2)CC1 (configuration not stated) | 6 | u | 4% | 19% | -5
COc1cc(/C=C/c2nc3ccccc3c(=O)[nH]2)cc(Cl)c1O | 25 | u | 7% | -3% | -3
CCCNC(=O)N1[C@H]2CC[C@@H]1C(C(=O)OC)=C(c1ccc(OC)c(OC)c1)C2 | x | 0% | x | -8% | x
